NPC1 prom act = activators of NPC1 promoter; 320,000 compounds, 2.4% hits; Potency, µM (top dose mostly 9.22 µM), inactives show at the top dose activation, usual class: activators; Huh7 NPC1 promoter luciferase reporter, 24 h; also: % of control where 0% means no effect; nearly all actives have a fitted effect of over 60% in size
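Stable NPC1-promoter luciferase Huh7 line; cpd (DMSO) 24 h, 37 °C, 5% CO2; Amplite luciferase reagent 10 min RT; luminescence readout. qHTS format.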
FLuc modulator = inhibits or activates purified firefly luciferase, miR-21 counter-screen; 360,000 compounds, 6.9% hits; P08659; Potency, µM (top dose mostly 57.5 µM), for the others: top-dose activity change, negative = inhibition, most hits filed as inhibitors; purified FLuc, Km substrates, luminescence inhibition; AID 588342;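 also: plate controls were vehicle for no effect and reference inhibitor for full effect; nearly all actives have a fitted effect of over 55% in size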
Target sequence (P08659 whole entry, looked up): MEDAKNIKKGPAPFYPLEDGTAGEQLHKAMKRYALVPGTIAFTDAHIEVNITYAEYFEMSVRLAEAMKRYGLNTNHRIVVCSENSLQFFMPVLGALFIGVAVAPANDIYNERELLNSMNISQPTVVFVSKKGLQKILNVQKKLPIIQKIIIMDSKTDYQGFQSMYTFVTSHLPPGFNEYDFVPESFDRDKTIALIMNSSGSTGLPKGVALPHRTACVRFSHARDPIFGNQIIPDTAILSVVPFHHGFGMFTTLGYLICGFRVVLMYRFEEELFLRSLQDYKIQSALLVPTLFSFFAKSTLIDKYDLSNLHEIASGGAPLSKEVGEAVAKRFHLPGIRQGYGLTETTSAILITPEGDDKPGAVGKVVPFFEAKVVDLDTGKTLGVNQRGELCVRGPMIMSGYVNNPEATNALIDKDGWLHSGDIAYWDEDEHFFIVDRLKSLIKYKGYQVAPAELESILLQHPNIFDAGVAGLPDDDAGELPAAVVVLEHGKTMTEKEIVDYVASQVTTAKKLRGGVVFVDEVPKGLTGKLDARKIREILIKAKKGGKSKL
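Biochemical qHTS of compounds, final roughly 60 µM downward over six points, against 10 nM purified firefly luciferase using Km concentrations of substrates (10 uM D-luciferin, 10 uM ATP) in Tris acetate pH 7.5 buffer; luminescence output.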
Rab9 prom act = Rab9 promoter activation; Huh7 Rab9 promoter-luciferase reporter, luminescence, 24 h; Potency, µM (doses to about 9.22 µM), for the others: top-dose activation, negative = inhibition, actives largely listed as activators; 320,000 compounds, 2.8% hits; also: % of control where 0% means no effect; nearly all actives have a fitted effect of over 60% in size
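Cell-based reporter: Huh7 stable for Rab9 promoter-driven luciferase, plated in reduced-serum medium with 10% FBS at 1500 cells/well, compound-treated 24 h at 37 °C, luminescence read after 10 min reagent.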
ELG1 genotoxic = induces genotoxicity in HEK293T cells with luciferase-tagged ELG1; HEK293T ELG1-luciferase reporter, luminescence, 16 h; Potency, µM (doses to about 46 µM), for the others: at the highest dose activity change, positive = activation, most hits filed as activators; 330,000 compounds, 1.3% hits; also: % of control where 0% means no effect; nearly all actives have a fitted effect of over 60% in size
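HEK293T cells expressing luciferase-tagged ELG1 were exposed to compound or DMSO vehicle for 16 hr at 37 °C and 5% CO2. Luciferase activity was then measured with ONE-Glo after 30 min at room temperature.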
ELG1 DNA repair = blocks ELG1-dependent DNA repair in HEK293T cells | HEK293T ELG1-luciferase reporter, luminescence, 16 h; DNA damage induced by 5-fluorouridine | Potency, µM (series often up to 46.1 µM), for the others: top-dose activity change, negative = inhibition, hits mostly inhibitors | 330,000 compounds, 2.3% hits; also: % is scaled to controls: 0 for no effect and ±100 for the full control effect; nearly all actives have a fitted effect of over 55% in size
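Overnight (16 hr) co-exposure of 2,000 cells/well to 5-fluorouridine and compound at 37 °C preceded detection. Luciferase was quantified via ONE-Glo luminescence; loss of signal denotes inhibition.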
SMN2 splice enh = SMN2 splice variant enhancement | 210,000 compounds, 2.8% hits | AID 1458 | Potency, µM (titrated, usually from 46.1 µM), for the others: top-dose activity change, positive = activation, most hits filed as activators | HEK293 SMN2-luciferase splicing reporter, luminescence, 30-36 h; also: % of control where 0% means no effect; nearly all actives have a fitted effect of over 55% in size
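HEK293 cells carry an SMN2 […]–luciferase reporter in which exon 7 inclusion puts luciferase in frame. Cells were plated 10-12 h before compound addition, then incubated 30-36 h at 37C. ONE-Glo luminescence was read; sodium butyrate at 4.5 mM final served as control.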
* hit, by the source's call; ? = inconclusive; nt = no result shown. Compounds with a hit are over-represented: about 9.2% of the library has one in this group of screens. Calls follow the shape of the dose curve; as a rule, active = well fitted curve in the direction sought with a large enough effect; inconclusive = small, poorly fitted or top-dose-only effect, or another doubt; inactive = no such curve, though single readings can be large; an effect the other way counts as inactive or inconclusive. Potency is read from the fitted curve at half-maximal effect.

SMILES	NPC1 prom act	FLuc modulator	Rab9 prom act	ELG1 genotoxic	ELG1 DNA repair	SMN2 splice enh
C=CCc1ccc(OCc2ccc(C(=O)O)o2)c(OC)c1	?	4.8µM*	?	?	?	nt
Cc1cc(C(=O)N/N=C/c2ccc([N+](=O)[O-])cc2)c(C)o1	11%	27µM*	11%	7%	?	3%
Cn1nnnc1SCc1ccc(C(=O)Nc2ccccc2F)cc1	?	?	?	?	?	2%
CC1CCN(c2ccc3c(c2)S(=O)(=O)c2cccc(C(=O)NC4CC4)c2C3=O)CC1	nt	nt	nt	7%	?	nt
CCOC(=O)c1c(O)c2ccccc2oc1=O	-2%	?	-1%	0%	-8%	nt
C=CCN1C(=O)CSc2ccc(C(=O)NC(C)c3ccccc3)cc21 (stereo unspecified)	3%	2%	1%	-1%	11%	nt
O=C1c2ccccc2NC(c2cccc([N+](=O)[O-])c2)N1CCc1ccccc1 (stereo unspecified)	?	19µM*	?	11%	?	nt
O=C(CSc1n[nH]c(-c2ccccc2)n1)N1CCOCC1	9%	?	12%	23%	?	nt
O=C(NCCOc1ccc(Cl)cc1)C1CC(=O)N(c2ccc3c(c2)OCCO3)C1 (stereo unspecified)	-3%	4%	0%	-1%	-3%	nt
CCOC(=O)c1c(C)n(-c2ccc(C)cc2)c2c(C(C(C)=O)C(=O)O)c(Br)c(O)c(O)c12 (stereo unspecified)	5%	-3%	2%	-1%	-16%	?
Cc1ccccc1OCC(=O)N/N=C1\CCOc2c(C)cccc21	27%	3%	?	6%	?	12%
COc1ccc(-c2cc3ncc(-c4ccccc4)c(N)n3n2)cc1	1.4µM*	0.95µM*	1.8µM*	?	?	11µM*
O=C(COc1ccc2ccccc2c1)Nc1nc2ccccc2[nH]1	2%	-3%	1%	14%	?	-19%
O=C1CNC(=S)N1c1nc2ccccc2s1	?	17µM*	?	?	?	nt
CC(C)(C)[C@@H]1COC(=O)[C@H](Cc2ccc(F)cc2)CC/C=C\C[C@@H](CC(=O)N(CCO)Cc2ccccc2)C(=O)N1	nt	nt	nt	-5%	-7%	nt
COc1ccc(C(=O)/C=C/Nc2ccc(S(=O)(=O)Nc3cccc(C(C)=O)c3)cc2)cc1	-9%	-5%	-17%	-4%	23µM*	-36%
CCOc1ccc(NC(=O)c2ccc(CNc3c(N4CCCC4)c(=O)c3=O)cc2)cc1	-4%	13µM*	6%	4%	13%	nt
CCOc1cc(/C=C/c2nc3ccccc3c(=O)[nH]2)ccc1O	?	?	?	?	29%	nt
CCc1nc2oc3ccc(C)cc3c(=O)c2cc1C(=O)OC	3.5µM*	3µM*	3.5µM*	?	?	nt
CCN(CC)S(=O)(=O)c1ccc2c(c1)N(CC(=O)NCc1ccccc1)C(=O)C1CCCCN21 (stereo unspecified)	nt	5%	nt	nt	nt	nt
CC(=O)Nc1ccc(Nc2nc(C)nc3c2oc2ccccc23)cc1	-1%	-15%	-2%	-11%	?	nt
Cc1ccc(C(=O)Nc2cccc(NC(=O)c3ccc(C)o3)n2)o1	-5%	15µM*	8%	0%	?	nt
COc1cc2cc(C(=O)N3CCOCC3)cc(-c3ccc(C)cc3)c2cc1OC	-3%	-1%	4%	-7%	15µM*	nt
COc1ccc2oc(C(=O)OCC(=O)N3CCN(S(=O)(=O)c4ccccc4)CC3)c(C)c2c1	-2%	4%	-1%	-2%	-15%	nt
Cc1cc(=O)[nH]c2nnc(-c3ccc(Cl)cc3)n12	2.8µM*	3.4µM*	?	?	?	nt
COC(=O)[C@]1(C)N[C@H](CN(C)C(=O)NC(C)C)[C@@H]2C(=O)N(C)C(=O)[C@@H]21	nt	nt	nt	0%	?	nt
Cn1cnnc1SCC(=O)Nc1ccc2nc(SCc3ccccc3)sc2c1	3.5µM*	11µM*	?	?	?	-9%
COc1ccc(-c2c(C)nn3c(N4CCN(Cc5ccccc5)CC4)cc(C)nc23)cc1OC	-4%	-2%	-14%	-15%	4.6µM*	-49%
Nc1cc(=O)[nH]c(SCC(=O)Nc2ccc(N3CCCCC3)cc2)n1	nt	nt	nt	1%	12%	nt

Screens as filed in PubChem BioAssay.
